In PubChem BioAssay (NCATS):
Values joined by “and” are separate entries in the source; they are usually repeats but may differ in a detail not shown here. Equal entries are not always repeated. Inconclusive results are not listed. Active and inactive are the calls of the source. Unless noted, calls follow the shape of the dose curve; as a rule, active = well fitted curve in the direction sought with a large enough effect; inconclusive = small, poorly fitted or top-dose-only effect, or another doubt; inactive = no such curve, though single readings can be large; an effect the other way counts as inactive or inconclusive.

Key:
[1] = Cell Viability - Jurkat (AID 426;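 active = dose-dependent loss of cell ATP signal giving a full or clear fitted curve, ranked by lower potency value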;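 also: potency is read from the fitted curve at half-maximal effect; cells exposed to compound for 40 hours at 37 °C before ATP read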); conditions: qHTS
Procedure, shortened: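 Cytotoxicity taken as drop in cellular ATP (CellTiter-Glo luminescence, 20 min room temperature) after 40 hr, 37C treatment of 5000 Jurkat Clone E6-1 cells per well; concentration-response fitted with Hill equation for AC50.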

[2] = Cell Viability - Hek293 (AID 427;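 active = compounds whose dose-response curve shows a full or clear partial loss of cell viability, called from curve shape rather than a numeric limit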;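 also: potency is read from the fitted curve at half-maximal effect; cells exposed to compound for 40 hours at 37 °C before reading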); conditions: qHTS
Procedure, shortened: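 Luminescent ATP read-out (CellTiter-Glo, 20 min RT) after 40 hr compound exposure at 37 °C in complete medium. Signal normalized to DMSO (basal) and 100 uM tamoxifen (100% inhibition); concentration-response fitted with the standard Hill equation to give AC50.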

[3] = Cell Viability - HepG2 (AID 433; calls by dose curve;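 also: potency is read from the fitted curve at half-maximal effect; cells exposed to compound for 40 hours; potency for ATP loss meaning cytotoxicity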); conditions: qHTS
Procedure, shortened: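 HepG2 hepatocellular carcinoma cells (1500/well) were treated with compounds for 40 h at 37 °C in complete medium; intracellular ATP was read by CellTiter-Glo luminescence. Data were normalized to DMSO and 100 uM tamoxifen, and AC50 came from Hill fits.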

[4] = Cell Viability - H-4-II-E (AID 543); conditions: H-4-II-E rat hepatoma viability; series mostly up to 92.2 µM;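 also: cells exposed to compound for 40 hours; % is scaled to controls: 0 for no effect and ±100 for the full control effect; nearly all actives have a fitted effect of over 35% in size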
Procedure, shortened: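 CellTiter-Glo luminescence (intracellular ATP) measured after 40 h compound exposure at 37 °C in H-4-II-E rat hepatoma cells seeded at 1500/well. Values are AC50s fitted with the standard Hill equation.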

[5] = Cellular Toxicity (caspase-3) NIH 3T3 (AID 666); conditions: NIH 3T3 caspase-3 activation, apoptosis/toxicity, 0% DMSO, 100% is 100 µM tamoxifen; series mostly up to 92.2 µM;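 also: caspase signal read after 16 h compound exposure; 0% = DMSO basal and 100% = 100 µM tamoxifen stimulation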
Procedure, shortened: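 Caspase-Glo 3/7 luminescence reported caspase activation in 1000 NIH 3T3 cells/well after 16 h compound exposure at 37 C. DMSO set basal and 100 uM tamoxifen set 100% stimulation; concentration-response modeled with the Hill equation for AC50.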

[6] = Cell Viability - LYMP2-009 (AID 968); conditions: LYMP2-009 lymphoblastoid cell viability; series mostly up to 92.2 µM;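 also: 0% = DMSO alone and the full-kill end = tetraoctylammonium bromide at 92 µM; nearly all actives have a fitted effect of over 55% in size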
[7] = Cell Viability - LYMP2-015 (AID 971); conditions: LYMP2-015 lymphoblastoid cell viability; series mostly up to 92.2 µM;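 also: 0% = DMSO only and full effect = 92 µM tetraoctylammonium bromide; nearly all actives have a fitted effect of over 55% in size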
Procedure, shortened: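 Cytotoxicity readout: decrease in intracellular ATP (CellTiter-Glo luminescence) in 2500 LYMP2-015 lymphoblastoid cells/well after 24 h compound exposure at 37 C. Concentration-response data fitted with the standard Hill equation to give AC50.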

[8] = Cell Viability - LYMP2-008 (AID 980); conditions: LYMP2-008 lymphoblastoid cell viability, qHTS; series mostly up to 92.2 µM; also: % is scaled to controls: 0 for no effect and ±100 for the full control effect; nearly all actives have a fitted effect of over 60% in size
Procedure, shortened: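 Cytotoxicity determined from ATP-dependent luciferase luminescence (CellTiter-Glo) following 24 h compound exposure of human lymphoblastoid LYMP2-008 cells at 37 C. Concentration-response data fitted to the Hill equation to give AC50.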

[9] = Cell Viability - LYMP2-020 (AID 986); conditions: series mostly up to 92.2 µM;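 also: plate controls were DMSO only for no effect and tetraoctylammonium bromide at 92 µM for full effect; nearly all actives have a fitted effect of over 55% in size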
Procedure, shortened: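 Cytotoxicity in qHTS format: luminescent ATP readout from CellTiter-Glo after 24 h compound exposure at 37 C in complete medium. LYMP2-020 lymphoblastoid cells were seeded at 2500/well; concentration-response data fitted to the Hill equation for AC50.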

[10] = Cell Viability - LYMP2-022 (AID 987); conditions: LYMP2-022 lymphoblastoid cell viability; series mostly up to 92.2 µM;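 also: 0% = DMSO alone and full effect = tetraoctylammonium bromide at 92 µM; nearly all actives have a fitted effect of over 55% in size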
Procedure, shortened: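 Cytotoxicity read as decreased cellular ATP (CellTiter-Glo luminescence, 30 min room temperature) after 24 hours compound exposure of 2500 lymphoblastoid LYMP2-022 cells/well at 37 C. Concentration-response data fitted with standard Hill equation for AC50.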

[11] = Cell Viability - LYMP2-024 (AID 988); conditions: LYMP2-024 lymphoblastoid cell viability; series mostly up to 92.2 µM;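 also: plate controls were DMSO only for no effect and 92 µM tetraoctylammonium bromide for full effect; nearly all actives have a fitted effect of over 60% in size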
Procedure, shortened: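 Cytotoxicity was taken as a decrease in ATP (CellTiter-Glo luminescence) after 24 hr compound exposure at 37 C of LYMP2-024 lymphoblastoid cells, 2500 cells/well. Concentration-response data were fitted to the Hill equation to give AC50.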

[12] = Cell Viability - LYMP2-026 (AID 989); conditions: LYMP2-026 lymphoblastoid cell viability, qHTS; series mostly up to 92.2 µM; also: % is scaled to controls: 0 for no effect and ±100 for the full control effect; nearly all actives have a fitted effect of over 50% in size
Procedure, shortened: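 Cytotoxicity read as ATP-dependent luminescence (CellTiter-Glo, 30 min room temperature) after 24 h compound treatment at 37 C. LYMP2-026 lymphoblastoid line seeded at 2500 cells/well; AC50 derived by standard Hill equation.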

[13] = Cell Viability - LYMP1-002 - Assay at 40 hr (AID 994); conditions: LYMP1-002 lymphoblastoid cell viability; series mostly up to 92.2 µM;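 also: 0% = DMSO only and full inhibition = 92 µM tetraoctylammonium bromide; nearly all actives have a fitted effect of over 60% in size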
Procedure, shortened: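 Cytotoxicity was read as loss of cellular ATP (CellTiter-Glo luminescence) after 40 hr compound exposure at 37 C of 2500 LYMP1-002 lymphoblastoid cells per well. Concentration-response data were fitted with the standard Hill equation to give AC50.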

[14] = biological target: Glucocorticoid receptor (Homo sapiens) (UniProt P04150); assay: qHTS assay for small molecule antagonists of glucocorticoid receptor signaling (AID 588533; active = well fitted inhibition curve with a large enough effect in the signal ratio, with a control signal flat, not every such curve was filed as active; the % refers to the signal ratio;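 also: cells stimulated with 2 nM dexamethasone as agonist; % is scaled to controls: 0 for no effect and ±100 for the full control effect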); conditions: HeLa MMTV-bla, GRE beta-lactamase ratio, antagonist mode, 18 h; series mostly up to 76.8 µM
Procedure, shortened: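 Antagonist-mode qHTS: compound titrations added to GRE-bla HeLa cells, then dexamethasone 2 nM final; 18 h, 37 C. CCF4 FRET fluorescence normalized to dexamethasone and DMSO; IC50 from Hill fit.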

[15] = biological target: Peroxisome proliferator-activated receptor gamma (Homo sapiens) (UniProt P37231); assay: qHTS assay for small molecule antagonists of peroxisome proliferator-activated receptor gamma signaling (AID 588537; active = well fitted inhibition curve with a large enough effect in the signal ratio, with a control signal flat, not every such curve was filed as active; the % refers to the signal ratio;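 also: reporter cells co-stimulated with 50 nM rosiglitazone agonist during compound treatment; % of control where 0% means no effect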); conditions: HEK293 PPARg-UAS-bla, beta-lactamase ratio, antagonist mode; series mostly up to 76.8 µM
Procedure, shortened: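 Compounds are tested as concentration series for inhibition of rosiglitazone-driven (50 nM) reporter expression in GeneBLAzer PPAR-gamma-UAS-bla HEK293 cells. After 16 h at 37 C, CCF4 substrate is added for 2 h at room temperature and blue/green fluorescence is measured.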

[16] = biological target: Vitamin D3 receptor (Homo sapiens) (UniProt P11473); assay: qHTS assay for small molecule antagonists of vitamin D receptor signaling (AID 588541; calls by dose curve;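 also: receptor activated by calcitriol during compound treatment; % is scaled to controls: 0 for no effect and ±100 for the full control effect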); conditions: HEK293T VDR-UAS-bla, beta-lactamase ratio, antagonist mode; series mostly up to 76.7 µM
Procedure, shortened: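 VDR-UAS-bla HEK293T cells (2000/well, 2% charcoal-stripped FBS) were treated with titrated compounds plus 1-alpha,25-dihydroxyvitamin D3 (50 nM or 3 nM final) for 16 h at 37 C. CCF4 beta-lactamase fluorescence was read; Hill fits gave IC50.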

[17] = biological target: Vitamin D3 receptor (Homo sapiens) (UniProt P11473); assay: qHTS assay for small molecule agonists of vitamin D receptor signaling (AID 588543; calls by dose curve;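 also: 0% = DMSO basal and 100% = reference agonist control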); conditions: HEK293T VDR-UAS-bla, beta-lactamase ratio, 16 h; series mostly up to 76.8 µM
Procedure, shortened: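 GeneBLAzer VDR-UAS-bla HEK293T cells in 2% charcoal-stripped FBS medium were dosed with compound titrations for 16 h at 37 °C; CCF4 β-lactamase readout (405 nm ex, 460/530 nm em). EC50 and efficacy from Hill fits, normalized to 50 nM calcitriol (100%) and DMSO (0%).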

[18] = biological target: Thyroid hormone receptor beta (Homo sapiens) (UniProt P10828); assay: qHTS assay for small molecule agonists of thyroid hormone receptor beta signaling (AID 588545; calls by dose curve;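 also: 0% = DMSO only and 100% = 10 nM T3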); conditions: TR-UAS-bla GripTite HEK 293, beta-lactamase ratio, agonist mode, 18 h, percent of T3 response, DMSO as zero; series mostly up to 76.7 µM
Procedure, shortened: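 Compounds were tested as agonists in TR-UAS-bla-GripTite HEK 293 cells. After 18 hrs at 37 C, CCF4 substrate was added and fluorescence read after 2 hrs at room temperature.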

[19] = qHTS assay for small molecule activators of the p53 signaling pathway (AID 651743; active = well fitted activation curve with a large enough effect in the signal ratio, not every such curve was filed as active; the % refers to the signal ratio; also: % of control where 0% means no effect); conditions: HCT-116 p53RE-bla, beta-lactamase FRET ratio, 16 h; activation: active compounds read high
Procedure, shortened: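 Agonist-mode quantitative HTS in HCT-116 cells carrying a p53-response-element beta-lactamase reporter; 16 h compound treatment at 37 C, then FRET substrate loading for 2 h at room temperature and fluorescence read.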

[20] = qHTS assay for small molecule disruptors of the mitochondrial membrane potential - 5 hr assay (AID 651755; calls by dose curve; also: % is scaled to controls: 0 for no effect and ±100 for the full control effect; nearly all actives have a fitted effect of over 40% in size); conditions: JC-1-type ratio dye; series mostly up to 92.2 µM
Procedure, shortened: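 Seed HepG2 overnight, add compound, incubate 5 hr at 37C and 5% CO2, stain 30 min with Mito-MPS, then measure monomer (490/535 nm) and aggregate (540/590 nm) fluorescence.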

Sequence of Peroxisome proliferator-activated receptor gamma (Homo sapiens) (P37231 whole entry, looked up): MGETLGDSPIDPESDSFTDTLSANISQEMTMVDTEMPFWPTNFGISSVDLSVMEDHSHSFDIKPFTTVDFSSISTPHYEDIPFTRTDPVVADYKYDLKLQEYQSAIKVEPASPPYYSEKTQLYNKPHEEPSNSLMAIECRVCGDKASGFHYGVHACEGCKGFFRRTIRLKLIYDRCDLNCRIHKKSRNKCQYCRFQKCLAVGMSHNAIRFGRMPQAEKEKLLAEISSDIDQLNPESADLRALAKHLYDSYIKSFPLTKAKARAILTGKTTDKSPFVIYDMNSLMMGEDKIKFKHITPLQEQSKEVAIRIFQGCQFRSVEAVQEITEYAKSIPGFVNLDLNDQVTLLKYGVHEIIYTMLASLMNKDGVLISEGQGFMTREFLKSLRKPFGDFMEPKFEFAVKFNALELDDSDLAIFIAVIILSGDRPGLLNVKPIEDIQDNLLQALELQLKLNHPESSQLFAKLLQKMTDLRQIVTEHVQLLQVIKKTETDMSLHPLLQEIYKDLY
Sequence of Vitamin D3 receptor (Homo sapiens) (P11473 whole entry, looked up): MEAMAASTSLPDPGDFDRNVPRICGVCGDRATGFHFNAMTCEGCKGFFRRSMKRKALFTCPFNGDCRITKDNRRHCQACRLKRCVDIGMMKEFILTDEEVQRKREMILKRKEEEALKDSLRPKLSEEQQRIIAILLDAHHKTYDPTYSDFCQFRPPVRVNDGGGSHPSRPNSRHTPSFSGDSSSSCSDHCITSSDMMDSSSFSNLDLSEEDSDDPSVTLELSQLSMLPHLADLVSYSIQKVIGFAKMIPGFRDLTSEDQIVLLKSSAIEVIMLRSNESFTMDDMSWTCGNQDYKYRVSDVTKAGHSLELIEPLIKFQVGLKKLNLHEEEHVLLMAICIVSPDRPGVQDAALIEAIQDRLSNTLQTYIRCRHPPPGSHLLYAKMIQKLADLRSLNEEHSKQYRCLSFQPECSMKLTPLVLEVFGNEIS
Sequence of Glucocorticoid receptor (Homo sapiens) (P04150 whole entry, looked up): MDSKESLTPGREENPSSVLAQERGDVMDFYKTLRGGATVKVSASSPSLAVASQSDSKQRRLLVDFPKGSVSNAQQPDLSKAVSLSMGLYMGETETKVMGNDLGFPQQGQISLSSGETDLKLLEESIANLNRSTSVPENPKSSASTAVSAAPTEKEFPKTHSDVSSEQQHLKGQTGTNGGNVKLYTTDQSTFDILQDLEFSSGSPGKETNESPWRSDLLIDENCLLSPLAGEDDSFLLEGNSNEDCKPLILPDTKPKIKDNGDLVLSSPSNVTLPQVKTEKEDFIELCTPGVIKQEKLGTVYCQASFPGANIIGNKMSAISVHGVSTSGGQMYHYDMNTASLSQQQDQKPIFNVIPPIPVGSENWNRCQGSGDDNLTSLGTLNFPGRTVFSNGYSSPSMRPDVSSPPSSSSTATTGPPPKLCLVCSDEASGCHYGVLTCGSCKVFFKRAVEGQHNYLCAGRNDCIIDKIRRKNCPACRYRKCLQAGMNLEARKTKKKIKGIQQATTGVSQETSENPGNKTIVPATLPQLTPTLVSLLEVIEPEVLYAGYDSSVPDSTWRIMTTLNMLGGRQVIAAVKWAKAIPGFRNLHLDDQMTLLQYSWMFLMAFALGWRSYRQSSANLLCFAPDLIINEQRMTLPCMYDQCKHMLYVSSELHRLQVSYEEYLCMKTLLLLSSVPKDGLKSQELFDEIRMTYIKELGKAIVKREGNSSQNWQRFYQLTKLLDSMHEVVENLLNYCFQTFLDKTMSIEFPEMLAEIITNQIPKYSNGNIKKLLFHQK
Sequence of Thyroid hormone receptor beta (Homo sapiens) (P10828 whole entry, looked up): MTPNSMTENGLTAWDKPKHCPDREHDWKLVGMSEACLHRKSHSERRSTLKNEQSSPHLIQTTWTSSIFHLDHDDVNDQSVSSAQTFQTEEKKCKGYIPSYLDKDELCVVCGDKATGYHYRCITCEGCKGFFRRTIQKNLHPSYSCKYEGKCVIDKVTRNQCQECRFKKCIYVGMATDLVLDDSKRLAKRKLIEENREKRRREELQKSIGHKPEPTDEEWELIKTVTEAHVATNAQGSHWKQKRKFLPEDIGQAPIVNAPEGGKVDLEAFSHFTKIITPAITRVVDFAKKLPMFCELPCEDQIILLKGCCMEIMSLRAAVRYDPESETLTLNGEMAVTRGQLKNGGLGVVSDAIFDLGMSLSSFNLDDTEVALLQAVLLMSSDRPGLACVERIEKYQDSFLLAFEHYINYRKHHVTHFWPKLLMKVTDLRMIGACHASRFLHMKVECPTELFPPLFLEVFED

c1ccc2scnc2c1
inactive: Potency [1] > 92 µM | Potency [2] > 92 µM | Potency [3] > 92 µM | Potency [4] | outcome [5] | Potency [6] | Potency [7] | Potency [8] | Potency [9] | Potency [10] | Potency [11] | Potency [12] | Potency [13] | Potency [14] | outcome [15] | outcome [16] | outcome [17] | outcome [18] | activation [19] 0.66% | Potency [20]

O=C(O)c1ccccc1C(c1ccc(O)cc1)c1ccc(O)cc1
inactive: Potency [1] > 92 µM | Potency [2] > 92 µM | Potency [3] > 92 µM | Potency [4] | outcome [5] | Potency [6] | Potency [7] | Potency [8] | Potency [9] | Potency [10] | Potency [11] | Potency [12] | Potency [13] | Potency [14] | outcome [15] | outcome [18]

O[C@@H]([C@H](O)[C@@H](O)CBr)[C@@H](O)CBr
inactive: Potency [1] > 92 µM | Potency [2] > 92 µM | Potency [3] > 92 µM | Potency [4] | outcome [5] | Potency [6] | Potency [7] | Potency [8] | Potency [9] | Potency [10] | Potency [11] | Potency [12] | Potency [13] | outcome [16] | outcome [17] | outcome [18] | activation [19] 4.39% | Potency [20]

O=S(=O)(O)c1ccccc1
inactive: Potency [1] > 92 µM | Potency [2] > 92 µM | Potency [3] > 92 µM | Potency [4] | outcome [5] | Potency [6] | Potency [7] | Potency [8] | Potency [9] | Potency [10] | Potency [11] | Potency [12] | Potency [13] | Potency [14] | outcome [15] | outcome [16] | outcome [17] | outcome [18] | Potency [20]

O=C1CCc2ccccc2O1
inactive: Potency [1] > 92 µM | Potency [2] > 92 µM | Potency [3] > 92 µM | Potency [4] | outcome [5] | Potency [6] | Potency [7] | Potency [8] | Potency [9] | Potency [10] | Potency [11] | Potency [12] | Potency [13] | Potency [14] | outcome [15] | outcome [17] | outcome [18] | activation [19] -0.942% | Potency [20]

CC1(C)S[C@@H]2[C@H](NC(=O)COc3ccccc3)C(=O)N2[C@H]1C(=O)O
inactive: outcome [15] | outcome [16] | outcome [17] | outcome [18] | activation [19] -0.552%

Cc1c(N=C=O)cccc1N=C=O
inactive: Potency [1] > 92 µM | Potency [2] > 92 µM | Potency [3] > 92 µM | Potency [4] | outcome [5] | Potency [6] | Potency [7] | Potency [8] | Potency [9] | Potency [10] | Potency [11] | Potency [12] | Potency [13] | Potency [14] | outcome [15] | outcome [16] | outcome [17] | outcome [18] | activation [19] -0.524% and 6.01% | Potency [20]

CCCCC(CC)CN (configuration not stated)
inactive: Potency [1] > 92 µM | Potency [2] > 92 µM | Potency [3] > 92 µM | Potency [4] | outcome [5] | Potency [6] | Potency [7] | Potency [8] | Potency [9] | Potency [10] | Potency [11] | Potency [12] | Potency [13] | Potency [14] | outcome [15] | outcome [16] | outcome [17] | outcome [18] | activation [19] -5.5% and 1.33% | Potency [20]
